High-throughput results from PubChem BioAssay.
Shown are actives, neighbours in structure and some others; about 18% of the full set was active somewhere.
TDP1 inh: qHTS Assay for Inhibitors of Tyrosyl-DNA Phosphodiesterase (TDP1). Tyrosyl-DNA phosphodiesterase 1 (Homo sapiens), Q9NUW8. recombinant TDP1, AlphaScreen DNA substrate cleavage. Potency, µM (highest dose often 130 µM), inactives show at the highest dose activity change, negative = inhibition, usual class: inhibitors. 350,000 compounds, 0.28% hits; also: potency is read from the fitted curve at half-maximal effect; % is scaled to controls: 0 for no effect and ±100 for the full control effect; nearly all actives have a fitted effect of over 40% in size
Target sequence (Q9NUW8 whole entry, looked up): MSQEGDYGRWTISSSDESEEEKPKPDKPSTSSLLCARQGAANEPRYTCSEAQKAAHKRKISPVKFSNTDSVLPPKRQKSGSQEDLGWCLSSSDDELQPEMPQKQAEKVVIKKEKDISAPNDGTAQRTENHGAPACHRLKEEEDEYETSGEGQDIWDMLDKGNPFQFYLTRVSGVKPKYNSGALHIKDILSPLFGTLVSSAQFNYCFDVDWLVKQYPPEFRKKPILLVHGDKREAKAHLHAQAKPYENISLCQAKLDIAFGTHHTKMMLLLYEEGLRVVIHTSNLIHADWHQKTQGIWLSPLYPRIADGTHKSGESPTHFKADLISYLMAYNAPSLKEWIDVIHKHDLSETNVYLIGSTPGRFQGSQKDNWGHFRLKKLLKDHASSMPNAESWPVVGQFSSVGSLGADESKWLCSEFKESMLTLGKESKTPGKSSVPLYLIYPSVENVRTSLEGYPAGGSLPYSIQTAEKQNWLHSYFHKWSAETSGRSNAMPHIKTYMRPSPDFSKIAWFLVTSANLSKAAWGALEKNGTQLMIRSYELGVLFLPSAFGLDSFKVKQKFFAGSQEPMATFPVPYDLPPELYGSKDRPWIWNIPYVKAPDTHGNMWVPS
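Enzyme-compound mixtures sat 15 min at room temperature, followed by a 5 min reaction with 15 nM final substrate and 10 min with AlphaScreen beads. Recombinant human Tdp1 was used at 1 nM final.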
IL-1B inflam inh: qHTS for Inhibitors of Inflammasome Signaling: IL-1-beta AlphaLISA Primary Screen. AID 743279, 2014. THP-1 LPS/ATP IL-1B secretion, AlphaLISA, 16 h; active compounds read low. 360,000 compounds, 4.7% hits. activity change, % at 57.5 µM; in the data active = activity change below about -50%; inconclusive = mostly about -30% to -49%; also: % is scaled to controls: 0 for no effect and ±100 for the full control effect
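THP-1 cells pretreated 1 hr with compounds (up to 57.5 uM final), then stimulated with LPS (250 ng/mL final) plus ATP (1.25 mM final); secreted IL-1B measured by AlphaLISA after 16 hr, decreased signal indicating inhibition.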
DT40 TDP1 CPT: qHTS for Inhibitors of human tyrosyl-DNA phosphodiesterase 1 (TDP1): qHTS in cells in presence of CPT | Potency, µM (top dose mostly 46.2 µM), inactives show top-dose activity change, negative = growth inhibition, hits mostly inhibitors | chicken DT40 Tdp1-/-;hTDP1 cells + 20 nM CPT, ATP luminescence, 48 h | 420,000 compounds, 12% hits; also: potency is read from the fitted curve at half-maximal effect; % is scaled to controls: 0 for no effect and ±100 for the full control effect; nearly all actives have a fitted effect of over 55% in size
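Chicken DT40 Tdp1-/- cells complemented with human TDP1, 400 cells/well, exposed to compounds plus 20 nM camptothecin for at least 48 h at 37 C; viability read as ATP content by CellTiter-Glo luminescence.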
TGFb inhibitor: qHTS for Inhibitors of TGF-b; HepG2 CAGA-GFP TGF-b/SMAD3 reporter, GFP fluorescence, 18 h; TGF-beta stimulated, 500 pg/mL final; Potency, µM (series often up to 46.1 µM), for inactives: at the highest dose activity, negative = inhibition, usual class: inhibitors; 410,000 compounds, 1.2% hits; also: potency is read from the fitted curve at half-maximal effect; % is scaled to controls: 0 for no effect and ±100 for the full control effect; nearly all actives have a fitted effect of over 65% in size
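TGF-beta reporter screen: HEPG2 CAGA-GFP, 1% FBS, 500 pg/mL TGF-beta final, 18 h; per-cell GFP summed per well; curves fitted and categorized by class.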
TDP1 cell noCPT: qHTS for Inhibitors of human tyrosyl-DNA phosphodiesterase 1 (TDP1): qHTS in cells in absence of CPT | DT40 Tdp1-/- hTDP1 cells, no CPT, ATP luminescence, 48 h | Potency, µM (doses to about 46.2 µM), for the others: at the top dose activity change, negative = growth inhibition, usual class: inhibitors | 420,000 compounds, 15% hits | AID 686978, 2013; also: potency is read from the fitted curve at half-maximal effect; % is scaled to controls: 0 for no effect and ±100 for the full control effect; nearly all actives have a fitted effect of over 55% in size
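Camptothecin absent (DMSO only). Human TDP1-complemented DT40 knockout cells, 400 cells/well, 37 °C for minimum 48 hr; ATP measured via CellTiter-Glo, 30 min dark incubation, luminescence.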
HepG2 tox: qHTS for Inhibitors of TGF-b: Cytotox Counterscreen. HepG2 CAGA-GFP viability, ATP luminescence, 18 h. Potency, µM (highest dose often 46.1 µM), for the others: at the top dose activity change, negative = cytotoxicity, actives largely listed as cytotoxic. 410,000 compounds, 0.76% hits; also: potency is read from the fitted curve at half-maximal effect
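CellTiter-Glo luminescence gave cytotoxicity after 18 hours at 37 degrees C. The cells were HepG2 CAGA-GFP in 1% FBS DMEM, stimulated with 500 pg/mL TGF-beta after compound addition. %Activity was normalised to no-cell wells (complete cell-killing) and DMSO (no toxicity), and curves were fitted and classified.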
The depositor's hits bear a star; i = inactive; ? = inconclusive; . = no result given; [ ] = remark or other dose. Unless noted, calls follow the shape of the dose curve; as a rule, active = well fitted curve in the direction sought with a large enough effect; inconclusive = small, poorly fitted or top-dose-only effect, or another doubt; inactive = no such curve, though single readings can be large; an effect the other way counts as inactive or inconclusive.

SMILES | TDP1 inh | IL-1B inflam inh | DT40 TDP1 CPT | TGFb inhibitor | TDP1 cell noCPT | HepG2 tox
CCCCOc1ccc(CN(CCO)CCO)cc1[N+](=O)[O-] | -3% | -13 | 18µM* | -6% | -2% | -16%
CC(NS(=O)(=O)c1cccc(C(=O)NCc2ccncc2)c1)c1ccccc1 (stereo not drawn) | -3%[56.1 µM] | 23 | 3% | 5% | 9% | 9%
Cc1ccc(C(=O)OCC(=O)N2c3ccccc3NC(=O)C2(C)C)cc1S(=O)(=O)N1CCCCC1 | -7% | -19 | ? | 0% | 15µM* | 7%
COc1ccc(NC(=O)Cn2nnc(C(=O)NCCc3ccccc3)c2N)c(OC)c1 | -20% | 26 | -5% | 8% | 19% | 3%
COc1ccc(Nc2ncnc3c2cnn3-c2cc(Cl)ccc2C)cc1OC | 8% | . | 21µM* | ? | ? | -28%
COc1cc(C2Oc3nc(SC)nnc3-c3ccccc3N2C(C)=O)cc(Cl)c1OC (stereo not drawn) | . | . | 8% | -14% | 7% | -2%
COC(=O)[C@]1(C)N[C@H](CN(C)C(=O)Nc2ccccc2)[C@@H]2C(=O)N(Cc3ccccc3)C(=O)[C@@H]21 | 1% | -13 | 18% | -7% | -1% | -5%
COc1ccc(C2Nc3cccc4cccc(c34)N2)cc1Br | . | 19 | ? | -8% | ? | -9%
O=C(CBr)N1CCc2ccccc2C(c2ccccc2)C1 (stereo not drawn) | . | 15 | 2.6µM* | ? | 2.6µM* | i
COC(=O)CNC(c1ccccc1)c1cc(Br)ccc1NC(=O)CCN1CCOCC1 (stereo not drawn) | 3% | -55* | 2.6µM* | 18µM* | 1.6µM* | 22µM*
CCn1cc(C2=NOC(C(=O)Nc3cc(C)nn3-c3ccccc3)C2)c(C)n1 (stereo not drawn) | 4% | 21 | -11% | 1% | -13% | -33%
Cc1ccc(Nc2nc(N)nc(CSc3nc4ccccc4s3)n2)cc1 | 5% | -70* | ? | 13µM* | ? | -63%
CC1CCCN(C(=O)CSc2nnc3n(C4CCCC4)c(=O)c4ccccc4n23)C1 (stereo not drawn) | -3% | -2 | 23µM* | -21% | 16µM* | -21%
CN(C)S(=O)(=O)c1cccc(-c2csc(=Nc3ccccc3)n2CCCN2CCOCC2)c1 | 7% | -25 | ? | -10% | ? | -30%
C=CCOC(=O)N[C@@H](CC(C)C)/C(C(=O)OC)=C(\C)NCc1ccccc1 | -6% | . | . | . | . | .
Cc1c(C(=O)NCc2ccc(Cl)cc2)sc2nc3n(c(=O)c12)CCCCC3 | 10% | . | ? | -15% | ? | 0%
O=C(NCCCN1CCCC1)C1CCN(C(=O)c2cc3sccc3n2Cc2ccc(F)cc2)CC1 | 4% | 4 | 16µM* | -2% | ? | -25%
CCOC(=O)c1cc2c(=O)n3ccccc3nc2n(Cc2ccco2)c1=NC(=O)c1ccc(OC)cc1 | -8% | 2 | 6.5µM* | 25% | 5.2µM* | -7%
O=C(NNC(=S)NC(=O)c1ccc(F)cc1)c1cccnc1 | 0% | 22 | ? | -1% | 18µM* | -37%
c1ccc(N=C2SCCCS2)cc1 | . | 1 | -10% | -2% | ? | -2%
C[C@H](CO)N1C[C@H](C)[C@@H](CN(C)C(=O)Nc2ccc3c(c2)OCO3)Oc2c(NC(=O)Nc3ccc4c(c3)OCO4)cccc2C1=O | 4% | -11 | 16µM* | ? | 23µM* | -1%
O=C(NCCc1ccccc1)c1ccc(Cn2c(SCc3ccccc3)nc3cccnc32)cc1 | 6% | . | ? | -6% | ? | -25%
CCOc1cc(/C=N/NC(=O)c2ccc(O)cc2)ccc1Oc1nc(Cl)ncc1F | -5% | 0 | 21µM* | -21% | ? | -11%
O=C1NC[C@@H](Cc2cccc3ccccc23)N(CCCCC2CCCCC2)C1=O | -4% | 10 | -22% | ? | -24% | -114%
O=C(N/C(=C/c1cccc([N+](=O)[O-])c1)C(=O)N1CCOCC1)c1ccc(Br)cc1 | -3% | -11 | -10% | 5% | ? | -8%
SMILES | TDP1 inh | IL-1B inflam inh | DT40 TDP1 CPT | TGFb inhibitor | TDP1 cell noCPT | HepG2 tox
Cc1ccn2c(=O)c(NC(=O)c3cccc([N+](=O)[O-])c3C)c(C)nc2c1 | 8% | . | 15µM* | 27% | 18µM* | 15%
Cc1cc(C)c2c3c(sc2n1)C(c1cccc(F)c1)C(C#N)=C(N)O3 (stereo not drawn) | 8% | -79* | ? | 9% | 16µM* | -41%
CSCCC(NS(=O)(=O)c1cccc(C(F)(F)F)c1)C(=O)N(C)Cc1ccc2c(c1)OCCO2 (stereo not drawn) | 4% | -1 | ? | ? | ? | -17%
O=C(CSc1nnc(C23CC4CC(CC(C4)C2)C3)o1)Nc1ccc(N2CCOCC2)c(Cl)c1 | 0% | 18 | ? | 10% | 18µM* | -5%
CN1CCN(CCNC(=O)Nc2ccc(Cl)cc2)CC1 | . | -19 | -11% | -17% | -15% | -8%
Cc1cc(C)n(CCc2nc(-c3ccco3)cs2)n1 | . | 25 | 11µM* | ? | 13µM* | 15%
Cc1cc(=O)oc2cc(NC(=O)C(CCCCN)NC(=O)C(CC3CCCCC3)NC(=O)OCC3c4ccccc4-c4ccccc43)ccc12 (stereo not drawn) | 7% | . | . | . | . | .
CCc1ccc(CSc2nc(-c3ccccc3OC)nc3c2Cc2c(CO)cnc(C)c2O3)cc1 | 8% | . | ? | 8% | ? | 10%
NC(=O)CN1CCN(S(=O)(=O)c2ccc(Cl)cc2)CC1 | 3% | -6 | 20% | 0% | 1% | -4%
Cc1cc(C(=O)N/N=C/c2cccn2C)n[nH]1 | -2% | 0 | -1% | -7% | 1% | -10%
COc1cc2c(cc1OC)C(c1ccc(Br)cc1)NC(=O)C2 (stereo not drawn) | . | -71* | 2% | 3% | -17% | -5%
O=C(c1cc(-c2ccncc2)nc2ccccc12)N1CCN(Cc2ccccc2)CC1 | 4% | -60* | 21µM* | -25% | 21µM* | -34%
